CHT PAM – human CHT allosteric activation; Q9GZV3; CHT-expressing cells, membrane potential dye, choline EC20; stronger effect = higher value; LV-AA mutant CHT in HEK293 cells; B-score at 10 µM; 310,000 tested, 0.49% active; AID 488977;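 active = initial fluorescence not abnormally high and integrated response B-score, plate-corrected, over 3 SD above library mean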
Target sequence (Q9GZV3 whole entry, looked up): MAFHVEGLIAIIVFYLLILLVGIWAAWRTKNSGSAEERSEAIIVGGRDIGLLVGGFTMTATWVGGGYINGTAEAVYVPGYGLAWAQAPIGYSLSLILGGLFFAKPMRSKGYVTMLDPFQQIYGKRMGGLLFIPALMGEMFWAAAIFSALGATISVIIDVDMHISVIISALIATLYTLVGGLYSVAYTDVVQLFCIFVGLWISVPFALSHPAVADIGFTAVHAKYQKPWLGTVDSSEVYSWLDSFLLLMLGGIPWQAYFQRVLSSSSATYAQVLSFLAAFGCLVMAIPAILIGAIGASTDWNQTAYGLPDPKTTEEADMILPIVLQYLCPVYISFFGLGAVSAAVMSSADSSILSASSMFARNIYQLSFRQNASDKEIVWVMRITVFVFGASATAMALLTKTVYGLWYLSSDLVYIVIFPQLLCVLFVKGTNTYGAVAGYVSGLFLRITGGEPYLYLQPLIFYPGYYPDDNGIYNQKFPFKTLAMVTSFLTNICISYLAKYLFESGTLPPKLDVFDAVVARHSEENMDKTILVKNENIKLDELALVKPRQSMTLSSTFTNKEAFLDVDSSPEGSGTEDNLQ
IDE inh – inhibitors of human insulin-degrading enzyme in cells | 320,000 tested, 0.41% active | HEK cells, FAbetaB cleavage, fluorescence polarization | inhibition, % at 5.59 µM | P14735;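 active = percent inhibition above the average of all tested compounds plus 3 SD, set per screening campaign, cut at about 16% in these data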;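 note: IDE supplied by intact live HEK cells; FP after avidin binding of uncleaved biotin substrate so inhibition keeps polarization high; 0% = DMSO wells and 100% = 60 µM reference IDE inhibitor Ii1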
IDE act – IDE (human) activation, cell-based; activation, % at 5.96 µM; 340,000 tested, 0.073% active; HEK cells, FAbeta-B cleavage, fluorescence polarization; 0% vehicle, 100% cell-free pure enzyme wells;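 active = activation above the mean of all tested compounds plus 3 SD, set per screening campaign, cut at about 17% in these data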
TMEM16A inh – inhibitors of mouse TMEM16A calcium-activated chloride channel; Q8BHY3; HEK293 TMEM16A/YFP iodide influx fluorescence, ionomycin; normalized B-score (activity score, 25-100; higher = stronger inhibition) at 10 µM; 310,000 tested, 1.2% active; AID 588511;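 active = ratio plate-corrected score three or more library SD toward inhibition, starting fluorescence score within five deviations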;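 note: score derived from kinetic fluorescence span divided by baseline fluorescence per well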
CHT block – inhibits the human high affinity choline transporter. Q9GZV3. CHT-expressing cells, membrane potential dye, choline response; stronger effect = lower value. B-score at 10 µM. 310,000 tested, 0.86% active. AID 488975;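 active = B-score over 3 SD under the library average, and starting fluorescence ratio not unusually high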;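 note: choline stimulus applied at its EC90 after an EC20 pre-addition; B-score computed on integrated fluorescence ratio after choline addition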
TMEM16A act – mouse TMEM16A channel activation, primary screen | Q8BHY3 | AID 623877 | B-score at 10 µM | HEK293 TMEM16A/YFP-H148Q/I152L, iodide quench fluorescence; stronger effect = lower value | 340,000 tested, 0.3% active;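 active = fluorescence-ratio B-score plate-corrected deviation score at least 3 library SD below zero, with starting fluorescence score within 5 deviations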;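 note: channel opened by trigger with iodide after compound preincubation; score built on the fluorescence ratio of max minus min over baseline; more negative score means more quench and so TMEM16A activation or potentiation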
CHT inh conf – confirmation of human choline transporter CHT inhibitors; shares compounds with CHT block; AID 493221; 2,400 tested, 70% active; CHT activity remaining % of control (stronger effect = lower value), % at 10 µM; CHT-expressing cells, choline membrane potential dye; LV-to-AA substituted CHT, HEK293 cells;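 active = choline transporter activity left, mean of duplicates at 10 µM, below buffer-only control mean minus 3 SD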;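 note: depolarization triggered by choline at its EC90 following an EC20 pre-addition; 0% = hemicholinium-3 full block and 100% = buffer-only control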
HEK293 MPD ctr – CHT inhibitor counter-screen hit in parental HEK293 cells. shares compounds with CHT block. AID 493222. membrane potential dye, choline response; active = decrease or increase beyond buffer ±3SD. 2,400 tested, 4% active. membrane potential ratio readout (active if shifted either direction beyond buffer ±3SD; no single direction) at 10 µM;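 note: parental cells lack the transporter so any hit is non-specific; ratio is peak minus trough fluorescence over baseline after EC90 choline challenge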
Starred values were filed as active, the others as inactive. An excerpt weighted towards active compounds, which were near 2.7% of everything screened.

How did Cc1ccc(-c2nnn(CC(=O)N(CCN3CCOCC3)C(C(=O)NC(C)(C)C)c3ccco3)n2)cc1 (configuration not stated) do in these assays?
CHT PAM: inactive; IDE inh: -2; IDE act: 3; TMEM16A inh: inactive; CHT block: -6.2*; TMEM16A act: inactive; CHT inh conf: 24%*; HEK293 MPD ctr: -10*

How did CCOc1ccc(OCc2ccc(C(=O)N3CCCC3)o2)cc1 do in these assays?
CHT PAM: inactive; IDE inh: 1; IDE act: -6; TMEM16A inh: inactive; CHT block: -8.1*; TMEM16A act: inactive; CHT inh conf: 42%*; HEK293 MPD ctr: inactive

Results for CCOC(=O)C1CCN(S(=O)(=O)c2ccc3[nH]c(=O)ccc3c2)CC1 ?
CHT PAM: inactive; IDE inh: 4; IDE act: -3; TMEM16A inh: inactive; CHT block: inactive; TMEM16A act: inactive

What do the screens show for `Cc1c(NC(=O)CSCc2ccco2)c(=O)n(-c2ccccc2)n1C`?
CHT PAM: inactive; IDE inh: 1; IDE act: -4; TMEM16A inh: inactive; CHT block: inactive; TMEM16A act: inactive

What do the screens show for `COC(=O)C(C)Sc1nc2c(c(=O)[nH]c(=O)n2C)n1CCCc1ccccc1` (configuration not stated)?
CHT PAM: inactive; IDE inh: -1; IDE act: -5; TMEM16A inh: inactive; CHT block: -9.3*; TMEM16A act: inactive; CHT inh conf: 21%*; HEK293 MPD ctr: inactive

Results for Fc1ccccc1CCNc1c2c(nc3ncnn13)CCCC2 ?
CHT PAM: inactive; IDE inh: 2; IDE act: 1; TMEM16A inh: inactive; CHT block: -6.9*; TMEM16A act: inactive; CHT inh conf: 63%*; HEK293 MPD ctr: inactive

How did CN1CCN(S(=O)(=O)c2ccc(-c3ccccc3)cc2)CC1 do in these assays?
CHT PAM: inactive; IDE inh: 8; IDE act: -4; TMEM16A inh: inactive; CHT block: inactive; TMEM16A act: inactive

How did N#Cc1c(Cl)cccc1N1CCCC1 do in these assays?
CHT PAM: inactive; IDE inh: -2; IDE act: 3; TMEM16A inh: inactive; CHT block: -7.2*; TMEM16A act: inactive; CHT inh conf: 49%*; HEK293 MPD ctr: inactive

How did Cc1nc(NC(=O)CSc2nnc(C3CC3)n2N)c(Cl)cc1Cl do in these assays?
IDE inh: -2; IDE act: 2; TMEM16A act: inactive

How did CC(=O)c1cccc(NC(=O)C(C)OC(=O)CN2C(=O)NC(C)(C)C2=O)c1 (configuration not stated) do in these assays?
IDE inh: 4; IDE act: 6; TMEM16A act: inactive

Results for Cc1[nH]c2ccccc2c1-c1nc2ccccc2[nH]c1=O ?
CHT PAM: inactive; IDE inh: -2; IDE act: 3; TMEM16A inh: inactive; CHT block: inactive; TMEM16A act: inactive

How did Cc1ccccc1OC(C)C(=O)Nc1ccc(S(=O)(=O)Nc2nccs2)cc1 (configuration not stated) do in these assays?
CHT PAM: inactive; IDE inh: 6; IDE act: -1; TMEM16A inh: inactive; CHT block: -7.2*; TMEM16A act: inactive; CHT inh conf: 47%*; HEK293 MPD ctr: inactive

Screens (PubChem BioAssay)
